Source: PubChem (National Center for Advancing Translational Sciences (NCATS))
TRHR agonist-1: agonists of human TRH receptor | TRHR cells, calcium flux fluo-8, FDSS agonist mode | P34981 | actives 0.18% (n = 360,000) | AID 493084 | activation, % at 2 µM; in the data active = activation above about 30%; also: 0% is about no effect
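Agonist-mode FDSS calcium read (Ex 480/Em 530, 1 s cycles) in 1536-well TRHR cells with fluo-8 dye, after 10-cycle baseline and 23 nL compound addition; TRH at EC20 (10 nM final) added afterwards for the enhancer phase.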
GLP1R cytotox: cytotoxic in the GLP-1 receptor inverse agonist counter-screen. HEK293 cAMP-luciferase reporter cells, luminescence, 24 h. Potency, µM (doses to about 38.3 µM), for inactives: at the highest dose activity change, negative = inhibition, usual class: inhibitors. actives 0.13% (n = 410,000). AID 624418;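 also: loss of luciferase light is scored as toxicity; potency is read from the fitted curve at half-maximal effect; % is scaled to controls: 0 for no effect and ±100 for the full control effect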
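Here, cytotoxicity is scored as loss of luminescence. The MLSMR collection was tested on cells seeded in medium containing 10% Nu serum, with a 24 hr compound exposure preceded by 12 hours of culture.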
TRHR enhancer-1: allosteric enhancers of human TRH receptor | AID 493056 | actives 0.66% (n = 360,000) | TRHR cells, fluo-8 calcium fluorescence, EC20 TRH enhancement | enhancement, % at 2 µM; in the data active = enhancement above about 30%; also: 0% is about no effect
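TRHR-expressing cells loaded with fluo-8 calcium dye were read kinetically (ex 480/em 530) during compound addition, then stimulated with an EC20 of TRH (10 nM final). Enhancement of the Gq-mediated intracellular calcium response was scored.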
PTHR1 agonist: PTHR1 (human) receptor agonism; AID 743266; actives 0.075% (n = 410,000); HEK293 GP2 PTHR1 cells, GloSensor cAMP luminescence, 1 h; Q03431; Potency, µM (series often up to 115 µM), inactives show at the top dose activation, usual class: activators; also: potency is read from the fitted curve at half-maximal effect; nearly all actives have a fitted effect of over 55% in size
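HEK-293-derived GP2 cells expressing PTHR1 and a GloSensor cAMP reporter, 3,000/well, plated overnight, given luciferin plus IBMX (each 0.5 mM as added) for 1 h at 37 °C, then compound for 1 h at 37 °C. Luminescence was read after 15 min at room temperature.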
TRPML1 blocker: human mucolipin-1 channel inhibition. TRPML1-inducible cells, Ca2+ dye fluorescence, FDSS; stronger effect = lower value; inhibition of EC80 agonist-evoked calcium signal. activity change, negative = inhibition, % (concentration not given with the values). actives 0.02% (n = 390,000). AID 624415; in the data active = activity change below about -50%; inconclusive = between about -30% and that limit;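 also: stimulus is agonist 54-4 at its EC80 concentration; % is scaled to controls: 0 for no effect and ±100 for the full control effect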
Target sequence (Q9GZU1 whole entry, looked up): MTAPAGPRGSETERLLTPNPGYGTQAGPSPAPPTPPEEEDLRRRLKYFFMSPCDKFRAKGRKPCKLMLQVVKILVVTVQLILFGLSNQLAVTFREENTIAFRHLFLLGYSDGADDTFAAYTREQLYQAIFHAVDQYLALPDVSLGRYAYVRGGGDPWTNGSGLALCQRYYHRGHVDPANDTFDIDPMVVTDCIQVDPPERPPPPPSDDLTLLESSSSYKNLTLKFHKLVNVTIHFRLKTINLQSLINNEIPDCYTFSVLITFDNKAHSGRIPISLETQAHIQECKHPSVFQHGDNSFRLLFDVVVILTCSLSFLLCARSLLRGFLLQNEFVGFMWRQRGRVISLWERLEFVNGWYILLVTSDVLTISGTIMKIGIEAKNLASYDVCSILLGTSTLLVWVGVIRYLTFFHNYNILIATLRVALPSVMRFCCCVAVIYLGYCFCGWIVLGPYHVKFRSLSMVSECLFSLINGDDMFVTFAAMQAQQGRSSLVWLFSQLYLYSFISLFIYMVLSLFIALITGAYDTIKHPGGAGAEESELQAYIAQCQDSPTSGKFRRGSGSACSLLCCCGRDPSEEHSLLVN
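Tet-induced TRPML1-DL cells loaded with Ca8 no-wash calcium dye were read kinetically on FDSS. Compound addition was followed by EC80 agonist 54-4 (4 uM final); inhibition was read over 110 s.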
TRPML1 agonist: activates the human TRPML1 channel; TRPML1-expressing cells, Ca2+ dye fluorescence, FDSS; actives 0.12% (n = 410,000); activation, % (test concentration not listed); in the data active = activation above about 50%; inconclusive = mostly about 30% to 49%; also: 0% is about no effect
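Tet-induced TRPML1-DL cells, 1,500 per well, cultured overnight, were loaded with a no-wash Ca2+ dye for 45–90 min. Calcium fluorescence was recorded on the FDSS for 110 s after compound addition, before the EC80 agonist (4 uM 54-4) was added.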
TRHR enhancer-2: confirmation of human TRH receptor allosteric enhancers; shares compounds with TRHR enhancer-1; TRH receptor cell assay, enhancer confirmation qHTS; activity change, negative = inhibition, % at 46.1 µM; 970 tested, under 10 active; AID 493076;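 also: compound effect scored on response to added TRH at EC20 of 10 nM; 0% is about no effect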
TRHR agonist-2: human TRH receptor agonism confirmation | shares compounds with TRHR enhancer-1 | TRHR-expressing cells, agonist activation read-out | Potency, µM (highest dose often 46.1 µM), for inactives: at the top dose activation, hits mostly activators | actives 8% (n = 970) | AID 493078; also: potency is read from the fitted curve at half-maximal effect; 0% is about no effect; nearly all actives have a fitted effect of over 75% in size
The depositor's hits bear a star; i = inactive; ? = inconclusive; · = no result shown; ! = not active in a repeat; [ ] = remark or other dose. The list is not random: actives were taken first. Their share in the collection is about 0.93%. Unless noted, calls follow the shape of the dose curve; as a rule, active = well fitted curve in the direction sought with a large enough effect; inconclusive = small, poorly fitted or top-dose-only effect, or another doubt; inactive = no such curve, though single readings can be large; an effect the other way counts as inactive or inconclusive.

SMILES	TRHR agonist-1	GLP1R cytotox	TRHR enhancer-1	PTHR1 agonist	TRPML1 blocker	TRPML1 agonist	TRHR enhancer-2	TRHR agonist-2
CC(=O)N/N=C/c1c(C)[nH]n(-c2ccccc2)c1=O	-1	0%	44*	-4%	28	-1	-4	5%
COc1ccc2[nH]c(CCc3nc4c(OC)c(OC)ccc4[nH]3)nc2c1OC	·	·	·	·	·	-1	·	·
CC1(C)C2([N+](=O)[O-])CN(CCO)CC1([N+](=O)[O-])CN(CCO)C2	1	14%	-4	-5%[57.5 µM]	0	0	·	·
Cn1c(CN2CCCC2)nc2cc(NC(=O)c3ccco3)ccc21	0	-20%	55*	-19%[57.5 µM]	3	0	-3	-1%
COc1cc(CNc2ncc(-c3ccc(Br)cc3)n2C)cc(OC)c1O	0	-3%	41*	i	-6	-1	0	5%
O=C(NNC(=O)c1ccc2ccccc2c1)c1cccc(F)c1	·	-10%	·	-11%	-19	0	·	·
Cc1c(Cc2ccccc2)c(=O)oc2c(O)c(O)ccc12	0	53%	41*	i	-24	3	-8	2%
O=C(COc1ccccc1C(=O)Nc1ccccc1F)Nc1ccc(Br)cc1	·	·	·	·	·	0	·	·
CC(C)(C)CC(C)(C)N=C1Nc2ccc(Cl)cc2NC12C[C@H]1CCC(=O)N3CC[C@@H](C2)[C@@H]13 (some centres undefined)	·	·	·	·	·	-1	·	·
CC(C(=O)Nc1ccc(F)c(F)c1F)N(C)CCOc1ccccc1 (centres undefined)	0	-14%	46*	-10%	-1	0	-8	1%
CNc1c(Br)cc(C(O)C2=CCc3ccccc32)cc1Br (centres undefined)	·	·	·	·	·	0	·	·
CN(C(=O)c1ccoc1)c1ccccc1I	·	·	·	·	9	1	·	·
COC(=O)c1[nH]c2ccccc2c1NS(=O)(=O)c1ccc(F)c(C)c1	0	6%	44*	-6%[57.5 µM]	-3	0	-8	0%
CCN1C(=O)c2ccccc2S(=O)(=O)c2ccc(C(=O)NC(C)C)cc21	1	6%	53*	-14%	10	0	-3	0%
COC(=O)N/N=C/c1ccc(-c2ccccc2Cl)o1	-1	5%	0	-9%	3	-1	·	·
Cc1cc2c(s1)c1cnn(Cc3ccc(F)c(C)c3)c(=O)c1n2C	-1	·	1	·	·	·	·	·
CC(C)CC(CSc1ccc(Br)cc1)N1CCN(C)CCC1=O (centres undefined)	·	·	·	·	-14	2	·	·
CCCCNC(=O)c1cn(-c2ccc(OCC)cc2)c(=O)c2cc(OC)c(OC)cc12	1	7%	47*	i	-9	2	5	1%
COc1ccc(C(=O)O/N=C(\N)Cc2ccc(Cl)cc2)cc1OC	0	?	-8	?	9	0	·	·
Cc1c(NC(=O)COC(=O)c2c3c(nc4ccccc24)CCCC3)c(=O)n(-c2ccccc2)n1C	0	-21%	4	i	4	-1	·	·
CCCN1C=CC(=CC=C(C#N)C#N)C=C1	42*	6%	-1	i	6	21	-1	18µM*
COc1ccc(CCC(=O)N2CCCC(Nc3ccc(OC)cc3)C2)cc1 (centres undefined)	0	-20%	-1	-7%	10	-1	·	·
COc1cc(OC)c(NC(=O)CCNC(=O)Cn2cnc3ccccc3c2=O)cc1Cl	-1	78%	28	i	4	-1	·	·
Cc1ccc(SCC(=O)NN=C2CCN(C)CC2)cc1	1	-9%	-1	i	-12	0	·	·
CC(CCc1ccccc1)NC(=O)Cn1cccc1C(=O)c1ccccc1 (centres undefined)	-1	2%	46*	-42%	8	-1	?	3%
SMILES	TRHR agonist-1	GLP1R cytotox	TRHR enhancer-1	PTHR1 agonist	TRPML1 blocker	TRPML1 agonist	TRHR enhancer-2	TRHR agonist-2
CC1(C)NC(=O)N(CC(O)Cn2nnc3ccccc32)C1=O (centres undefined)	0	-9%	51*	-3%	21	6	-1	0%
COc1ccc(-c2cn[nH]c2-c2ccc(OC)cc2O)cc1	-1	?	4	i	61	2	·	·
Clc1ccccc1-c1nnc2sc(-c3ccc(Br)o3)nn12	28	1%	-5	i	-10	2	-14	1%
Cn1cccc1/C=C1\CCC/C(=C\c2cccn2C)C1=O	53*	77%	3	-32%[57.5 µM]	-10	?	1	18µM*
CC(=O)c1cccc(NC(=S)NCc2ccco2)c1	0	-30%	0	-12%	3	2	·	·
COc1ccc2c(c1)cc(C(=O)N/N=C/c1c(O)c(C(=O)O)cc3ccccc13)n2C	33*	196%	-1	i	9	6	?	18µM*
Cn1cccc1CNC1CCCCC1	0	-5%	5	i	7	0	·	·
Cc1ccc(C(=O)NCC(=O)OC(C(=O)Nc2cc(C(F)(F)F)ccc2Cl)c2ccccc2)cc1 (centres undefined)	3	·	-10	·	·	·	·	·
CCCCCCN1C=CC=C/C1=C/C=C(C#N)C#N	25	-24%	-6	-3%	19	13	·	·
COc1ccc(NC(=O)c2ccc(-c3nn(C)c(=O)c4ccccc34)cc2)cc1	-1	-2%[7.66 µM]	44*	-22%	14	0	5	-1%
COc1ccc(NC(=O)c2ccc3nc(C)sc3c2)cc1	0	-1%	57*	-48%	-24	0	1	2%
CCOC(=O)C(NC(=O)Nc1ccc(Cl)cn1)(Oc1ccccc1)C(F)(F)F (centres undefined)	0	0%	0	-1%	26	0	·	·
O=[N+]([O-])c1ccc(C=C2c3ccccc3-c3ccccc32)cc1	·	·	·	·	·	-1	·	·
CN1CCN(NC(=O)NC2CCCCC2)CC1	1	3%	41*	-18%	1	0	8	4%
O=C(Nc1cc(C(F)(F)F)ccc1N1CCOCC1)C1CC1	0	-1%	49*	i	14	-1	-9	0%
CCOC(=O)c1[nH]cnc1C(=O)Nc1ccc(C)cc1	0	7%	51*	-17%	-5	-1	-2	5%
COc1cc(-c2cc(-c3nnco3)c3ccccc3n2)cc(OC)c1OC	-1	3%	-1	-13%	12	1	·	·
O=c1c2ccccc2c(/C=N/NS(=O)(=O)c2ccccc2)c(O)n1-c1ccccn1	32*	106%	27	23%	10	14	-6	4%
COc1ccc(N2C(=O)C(CN3CCN(C)CC3)C2c2ccccc2)cc1 (centres undefined)	1	8%	67*	i	27	1	6	4%
COC1=CC(=Cc2c(N)n3nc(CC(=O)N4CCOCC4)sc3nc2=O)C=C(OC)C1=O	0	i	8	i	-11	6	·	·
CN(C)c1ccc(C(=O)Oc2cc(O/N=[N+](\[O-])N(C)C)c([N+](=O)[O-])cc2[N+](=O)[O-])cc1	·	·	·	·	-10	1	·	·
